The record followed here is PubChem BioAssay.

A short description of experiment [1]: compounds binding Alexa647 anti-His antibody – biochemical, small-molecule microarray, 635 nm fluorescence, artefact control for SMM control protein annotation, primary screen (AID 1128).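 Also: score merges feature fluorescence with signal-to-noise for each printed compound spot.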 Conditions: higher = more signal.
Experiment [2] deals with Human papillomavirus type 1a E7 protein (residues 1-88). In words: HPV1a E7 small-molecule binders, primary screen, biochemical, small-molecule microarray, residues 1-88, 635 nm (AID 1129). Conditions: small-molecule microarray binding, fluorescence 635 nm; higher = more signal.
The target in experiment [3] is Focal adhesion kinase 1 (Homo sapiens) (UniProt Q05397). In words: PTK2 protein binding on printed compound slides – biochemical, small-molecule microarray, 635/667 nm fluorescence, BSA, DTT, primary screen (AID 1130).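 Also: composite of spot emission at 667 nm and signal to noise over triplicate slides.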 Conditions: 635 nm fluorescence, higher = more signal.
Sequence of Focal adhesion kinase 1 (Homo sapiens) (Q05397 whole entry, looked up): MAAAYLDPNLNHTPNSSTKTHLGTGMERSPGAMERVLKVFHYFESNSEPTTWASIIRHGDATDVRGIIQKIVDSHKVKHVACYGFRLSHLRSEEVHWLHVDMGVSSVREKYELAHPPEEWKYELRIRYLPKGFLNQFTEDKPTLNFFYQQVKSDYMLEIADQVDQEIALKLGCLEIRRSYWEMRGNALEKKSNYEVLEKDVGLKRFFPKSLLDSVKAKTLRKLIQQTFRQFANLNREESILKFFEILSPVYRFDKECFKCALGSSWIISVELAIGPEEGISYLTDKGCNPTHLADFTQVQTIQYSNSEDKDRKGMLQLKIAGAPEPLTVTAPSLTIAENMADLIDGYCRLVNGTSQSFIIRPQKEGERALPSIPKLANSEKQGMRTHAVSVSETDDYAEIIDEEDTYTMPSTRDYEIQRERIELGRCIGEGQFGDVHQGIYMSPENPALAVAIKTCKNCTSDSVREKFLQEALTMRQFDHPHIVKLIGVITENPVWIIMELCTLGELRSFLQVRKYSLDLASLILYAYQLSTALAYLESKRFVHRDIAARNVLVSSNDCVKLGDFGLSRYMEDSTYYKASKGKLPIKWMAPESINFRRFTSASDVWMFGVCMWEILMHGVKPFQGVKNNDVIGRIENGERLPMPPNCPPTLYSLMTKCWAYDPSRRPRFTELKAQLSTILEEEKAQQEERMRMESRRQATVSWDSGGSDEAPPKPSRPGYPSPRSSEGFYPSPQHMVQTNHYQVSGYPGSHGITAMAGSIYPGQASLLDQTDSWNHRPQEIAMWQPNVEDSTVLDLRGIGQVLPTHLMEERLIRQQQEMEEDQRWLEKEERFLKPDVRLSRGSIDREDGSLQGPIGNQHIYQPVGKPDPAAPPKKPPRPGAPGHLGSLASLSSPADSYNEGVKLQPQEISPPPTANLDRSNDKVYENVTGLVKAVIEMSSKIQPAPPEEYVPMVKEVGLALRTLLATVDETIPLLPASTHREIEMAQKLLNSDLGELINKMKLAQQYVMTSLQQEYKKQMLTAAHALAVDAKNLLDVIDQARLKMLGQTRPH
For experiment [4], the system named is Fibrinogen (Alexa647-labelled). In words: Alexa647-fibrinogen binding to printed small molecules – biochemical, small-molecule microarray, 635/667 nm fluorescence, artefact control for SMM control-protein annotation, profiling panel (AID 1131).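 Also: z-score merges 667 nm fluorescence with per-spot signal-to-noise over triplicate slides.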 Conditions: fibrinogen-A647 binding fluorescence, higher = more signal.
Experiment [5] has as its target Follistatin (Homo sapiens) (UniProt P19883). In words: FST protein binding to printed compounds – biochemical, small-molecule microarray, 635/667 nm fluorescence, primary screen (AID 1132). Conditions: 635 nm fluorescence, higher = more signal.
Experiment [6] addresses Fibroblast growth factor 2 (Homo sapiens) (UniProt P09038). In words: basic fibroblast growth factor binding to printed compounds – biochemical, small-molecule microarray, 635/667 nm fluorescence, primary screen (AID 1133). Conditions: FGF2, fluorescence 635/667, higher = more signal.
The nature of experiment [7]: JC-1 mitochondrial potential readout, lung cancer cells – cell-based, A549, JC-1 fluorescence, basal, 24 h, 100 nL, profiling panel (AID 1138).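 Also: A549 lung adenocarcinoma cells under basal conditions with no added stimulus; test concentration not given here.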 Conditions: higher = more signal.
The subject of experiment [8] is Lefty1. In words: Lefty1 protein binding to printed compounds – biochemical, small-molecule microarray, 635/667 nm fluorescence, primary screen (AID 1139). Conditions: fluorescence 635/667, higher = more signal.
Experiment [9] has as its system wheat germ agglutinin (Triticum aestivum), Alexa647-labelled. In words: Alexa647-WGA lectin binding to printed small molecules – biochemical, small-molecule microarray, 635/667 nm fluorescence, artefact control for SMM control-protein annotation, profiling panel (AID 1140).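 Also: score merges 667 nm feature emission with signal to noise over triplicate slides.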 Conditions: WGA-A647 binding, 635 nm fluorescence, higher = more signal.
Experiment [10] addresses Luciferin 4-monooxygenase (Photinus pyralis) (UniProt P08659). In words: inhibition of purified Photinus pyralis luciferase – biochemical, luminescence, purified enzyme, 2006 set, primary screen (AID 1141).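 Also: cell-free assay with purified firefly luciferase at 100 ng per well in PBS; test concentration not given here.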 Conditions: purified firefly luciferase, SteadyGlo luminescence, 30 min; higher = more signal, called active from +8 up or from −8 down.

Calls of active or inactive are those of the source.

Sequence of Follistatin (Homo sapiens) (P19883 whole entry, looked up): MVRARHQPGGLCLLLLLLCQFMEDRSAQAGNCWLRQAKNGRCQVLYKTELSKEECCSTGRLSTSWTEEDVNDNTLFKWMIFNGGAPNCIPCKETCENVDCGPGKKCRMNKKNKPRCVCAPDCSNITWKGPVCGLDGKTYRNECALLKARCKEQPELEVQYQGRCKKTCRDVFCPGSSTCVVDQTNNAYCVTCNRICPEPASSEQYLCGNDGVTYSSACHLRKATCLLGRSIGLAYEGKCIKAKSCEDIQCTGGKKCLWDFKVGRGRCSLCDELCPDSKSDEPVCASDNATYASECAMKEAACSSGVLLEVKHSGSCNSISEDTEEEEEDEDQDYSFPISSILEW
Sequence of Luciferin 4-monooxygenase (Photinus pyralis) (P08659 whole entry, looked up): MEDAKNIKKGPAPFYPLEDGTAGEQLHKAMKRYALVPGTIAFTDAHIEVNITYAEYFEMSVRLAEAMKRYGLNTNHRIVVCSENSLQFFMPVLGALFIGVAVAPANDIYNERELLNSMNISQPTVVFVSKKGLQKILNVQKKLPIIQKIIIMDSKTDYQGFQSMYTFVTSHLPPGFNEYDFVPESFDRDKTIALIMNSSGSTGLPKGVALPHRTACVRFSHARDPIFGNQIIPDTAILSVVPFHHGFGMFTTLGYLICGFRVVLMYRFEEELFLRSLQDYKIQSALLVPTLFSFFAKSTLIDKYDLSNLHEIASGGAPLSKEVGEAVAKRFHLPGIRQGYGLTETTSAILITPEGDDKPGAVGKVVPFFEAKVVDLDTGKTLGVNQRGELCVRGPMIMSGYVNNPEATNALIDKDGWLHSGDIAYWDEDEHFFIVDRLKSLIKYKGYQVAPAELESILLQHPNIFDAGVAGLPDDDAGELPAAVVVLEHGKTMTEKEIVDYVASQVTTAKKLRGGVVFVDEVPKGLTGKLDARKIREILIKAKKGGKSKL
Sequence of Fibroblast growth factor 2 (Homo sapiens) (P09038 whole entry, looked up): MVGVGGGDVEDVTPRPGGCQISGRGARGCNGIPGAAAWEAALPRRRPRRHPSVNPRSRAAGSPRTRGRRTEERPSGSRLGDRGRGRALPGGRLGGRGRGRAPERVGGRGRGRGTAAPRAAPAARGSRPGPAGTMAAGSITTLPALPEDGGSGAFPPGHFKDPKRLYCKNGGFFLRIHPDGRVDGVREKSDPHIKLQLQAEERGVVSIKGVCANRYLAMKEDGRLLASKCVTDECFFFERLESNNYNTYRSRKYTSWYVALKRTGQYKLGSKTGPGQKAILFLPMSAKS

Take `O=C(NN=C1C[C@@H](O)[C@@H](O)[C@@H]2[C@@H]3C(=O)N(C4CCCCC4)C(=O)[C@@H]3CC[C@@H]12)OCc1ccccc1`: the composite z-score was 0.0161 in experiment [1]; 0.139 in experiment [2]; 0.0639 in experiment [3]; 0.294 in experiment [4]; 0.0434 in experiment [5]; 0.243 in [6]. In addition, the results for the composite z-score in experiment [8] and in [9] were -0.0104 and -0.132, respectively. The z-score in experiment [7] is 0.163; in experiment [10] it was -0.427 (inactive).

With `CO[C@@H]1COC(=O)[C@H](CCSC)NC(=O)CC=C[C@@H](C)COC(=O)CCC[C@H]1C`, the composite z-score is -0.252 in experiment [1]; -1.17 in experiment [2]; -0.798 in experiment [3]; -2.26 in experiment [4]; 1.44 in experiment [5]; 1.97 in experiment [6]. Further, the results for the composite z-score in experiment [8] and in [9] were 1.84 and -0.65, respectively. Besides, the results for the z-score in experiment [7] and in experiment [10] were 0.803 and 1.05 (inactive), respectively.

`O=C1[C@H]2[C@H]3[C@H](O)[C@H](O)CC(=NOCc4ccccc4)[C@@H]3CC[C@H]2C(=O)N1C[C@@H]1CCCO1`: the composite z-score in [1] is -0.016; in experiment [2] it was -0.182; in experiment [3], 0.205; in experiment [4] it was 0.237; in [5] it was -0.0829; in experiment [6] it was 0.0592. Besides, the composite z-score in [8] is -0.0955; in experiment [9], -0.396. The results for the z-score in [7] and in [10] were -0.485 and 0.903 (inactive), respectively.

For the compound `CCOC(=O)NN=C1C[C@@H](O)[C@@H](O)[C@@H]2[C@@H]3C(=O)N(c4cccc(Oc5ccccc5)c4)C(=O)[C@@H]3CC[C@@H]12`, the composite z-score is -0.103 in experiment [1]; 0.45 in experiment [2]; 0.0767 in experiment [3]; 0.681 in experiment [4]; -0.445 in experiment [5]; -0.248 in [6]. The composite z-score is -0.318 in experiment [8] and 0.327 in experiment [9]. In addition, the z-score is -0.44 in experiment [7] and 0.607 (inactive) in experiment [10].

`C[C@@H]1CC[C@H]2C(=O)O[C@@H](COc3ccc(C(C)(C)C)cc3)CN2[C@@H]1c1ccc(Br)cc1`: the composite z-score in [1] was 2.71; in experiment [2], -0.741; in experiment [3], 0.225; in [4] it was 0.172; in experiment [5] it was -0.0473; in experiment [6], -0.62. Moreover, the composite z-score in [8] was -0.255; in experiment [9], -0.383. For the same compound, the figures for the z-score in experiment [7] and in experiment [10] were 0.841 and -0.864 (inactive), respectively.

As for `O=C1[C@H]2[C@H]3[C@H](O)[C@H](O)CC(=NOCc4ccccc4)[C@@H]3CC[C@H]2C(=O)N1Cc1ccc2c(c1)OCO2`, the composite z-score in experiment [1] is 0.0116; in [2], 0.316; in [3] it was 0.928; in experiment [4] it was 0.866; in experiment [5], 1.23; in experiment [6], 0.319. Also, the results for the composite z-score in experiment [8] and in experiment [9] were 0.268 and 0.261, respectively. In addition, the z-score in experiment [7] is -0.368; in [10], 0.729 (inactive).

In the case of `CON=C[C@@H](C)[C@H](OCc1ccccc1)C(C)C`, the composite z-score was -0.032 in experiment [1]; -1.2 in experiment [2]; 0.119 in experiment [3]; -0.734 in experiment [4]; 0.359 in experiment [5]; 0.211 in experiment [6]. For the same compound, the composite z-score in experiment [8] was 0.347; in [9] it was -0.195. Also, the z-score in experiment [7] was -1.1; in experiment [10], 0.592 (inactive).

`CCOC(=O)[C@H](Cc1ccccc1)NC(=O)CCC1CC(OC(=O)NCc2cccc3ccccc23)CC2(CCCC(COC(=O)NCc3ccccc3)O2)O1` (stereo not given in full): the composite z-score in [1] is -0.198; in experiment [2] it was 0.3; in [3], 0.172; in experiment [4] it was 0.0039; in experiment [5], 0.449; in [6] it was 0.348. For the same compound, the figures for the composite z-score in [8] and in experiment [9] were 0.401 and -0.0623, respectively. For the same compound, the figures for the z-score in [7] and in experiment [10] were -0.133 and 0.877 (inactive), respectively.

For the compound `CCCNC(=O)OC[C@H]1O[C@H](CCON=C(C)CCN2CCCc3nc(C)c(C)cc32)C=C[C@@H]1Oc1ccc(OC)cc1`, the composite z-score in [1] worked out at 1.4; in experiment [2] it was 1.09; in [3], 0.664; in experiment [4], 0.808; in experiment [5], 0.585; in [6] it was 0.499. The composite z-score was 0.252 in [8] and 0.625 in experiment [9]. Further, the z-score in [7] was 1.85; in experiment [10], 0.326 (inactive).

For the compound `CCc1cc2c(nc1CC)CCN(CCC(C)=NO[C@H](C)c1cn([C@H](CO)Cc3ccccc3)nn1)C2`, the composite z-score came to 1.08 in experiment [1]; 0.282 in [2]; 0.119 in experiment [3]; 0.408 in experiment [4]; 0.672 in experiment [5]; 0.884 in experiment [6]. Further, the figures for the composite z-score in [8] and in [9] were 0.531 and 0.55, respectively. The z-score in experiment [7] was 0.085; in experiment [10] it was -0.378 (inactive).

Turning to `O=C1CCCC(C2=CCCCC2=O)C1` (stereo not given), the composite z-score in experiment [1] is -0.496; in experiment [2], -0.624; in [3], 0.26; in experiment [4], -0.67; in experiment [5] it was 1.01; in experiment [6], 0.567. Moreover, the composite z-score in experiment [8] was 1.02; in experiment [9], -0.397. Further, the results for the z-score in experiment [7] and in [10] were 0.475 and -0.242 (inactive), respectively.

Take `CCCNC(=O)OC[C@H]1O[C@H](CCON=C(C)C)C=C[C@@H]1Oc1ccc(OC)cc1`: the composite z-score in experiment [1] was 1.82; in experiment [2], -0.124; in experiment [3], 0.105; in experiment [4], 0.448; in experiment [5], -0.132; in [6], -0.245. For the same compound, the values for the composite z-score in experiment [8] and in experiment [9] were 0.0114 and -0.0321, respectively. Besides, the z-score in [7] was -0.218; in [10] it was -0.129 (inactive).

Take `CC(C)[C@@H](OCc1ccccc1)[C@H](C)C=NOC[C@@H](O)COCc1ccco1`: the composite z-score in experiment [1] was 1.29; in experiment [2] it was -0.244; in experiment [3] it was -0.277; in experiment [4] it was -1.75; in experiment [5], -1.05; in experiment [6] it was -1.37. Besides, the composite z-score is -0.801 in [8] and -1.29 in experiment [9]. For the same compound, the z-score in experiment [7] was -0.541; in experiment [10], 0.331 (inactive).

`CCOC(=O)[C@H](Cc1ccccc1)NC(=O)CCC1CC(OC(=O)NCCc2ccc(F)cc2)CC2(CCCC(COC(=O)NCCOC)O2)O1` (stereo not given in full): the composite z-score in experiment [1] worked out at 0.384; in experiment [2] it was 1.17; in experiment [3], 2.79; in [4], 0.916; in experiment [5], 1.01; in [6], 0.557. The composite z-score stood at 1.26 in experiment [8] and 0.526 in experiment [9]. Moreover, the z-score in experiment [7] is 0.671; in experiment [10], -0.24 (inactive).
